{
  "source": "PubChem BioAssay (Tox21)",
  "note": "Inconclusive results are not listed. The source made the active and inactive calls. The call rests on the fitted dose curve; in most records, active means well fitted activation curve with a large enough effect in the repeat runs; inconclusive means weak or mixed curves; inactive means flat fitted curve, though single readings scatter. On the % scale 0 is the no-effect control and ±100 the full control effect; potency means the concentration at half of the fitted maximal effect.",
  "data": [
    {"assay": "A CellTox Green Cytotoxicity Assay to monitor cytotoxicity in HepG2 cells - 40 hour (AID 1224879); further: nearly all actives have a fitted effect of over 40% in size", "details": "CellTox Green fluorescence; series mostly up to 76.8 µM; cytotoxicity increase: at the top concentration", "source_text": "National Center for Advancing Translational Sciences [NCATS]\nNIH Chemical Genomics Center [NCGC]\nU.S. Environmental Protection Agency [EPA]\nNational Institutes of Environmental Health Sciences [NIEHS]\nNational Toxicology Program [NTP]\nCell-based models are critical for drug discovery. Determining the natural cytotoxic effects resulting from test compounds is an essential research activity. A CellTox Green Cytotoxicity Assay to monitor cytotoxicity in real time of continues cell culture during 40 hours of the compound treatment was used to screen Tox21 10K library compounds in HepG2 cells. CellTox Green Cytotoxicity Assay is a nonlytic, homogeneous, biofluorescent method to measure cytotoxicity in cell culture after experimental manipulation. The assay system uses a proprietary asymmetric cyanine dye that is excluded from viable cells but preferentially stains the dead cell's DNA. […] Viable cells produce no appreciable increases in fluorescence. Therefore, the fluorescence signal produced by the binding interaction with dead cell DNA is proportional to cytotoxicity.\nThe mixture of HepG2 cell suspension and reagents were dispensed at 600cells/6 ul/well in 1536-well tissue culture treated black solid bottom plates using a Multidrop dispenser. After the assay plates were incubated at a 37 C/5% CO2 incubator for 5 hours, 23 nL of compounds dissolved in DMSO, positive and negative controls was transferred to the assay plate by a pintool work station. The plates were incubated at 37 C for 40 hours. The fluorescence intensity were measured at 0h, 8h, 16h, 24h, 32h and 40h time points using ViewLux plate reader during compound treatment.", "values": [
      {"smiles": "CCCCCCn1c(=O)c2c(ncn2C)n(C)c1=O", "cytotoxicity increase": "-20.1% [at 35.3 µM] (inactive)"},
      {"smiles": "CC(C)NCC(O)COc1ccc(CCOCC2CC2)cc1", "note": "(stereo not given)", "cytotoxicity increase": "8.76% [at 35.3 µM] (inactive)"},
      {"smiles": "CC(C)C(=O)OCC(C)(C)C(O)C(C)C", "note": "(stereo not given)", "cytotoxicity increase": "-1.79% (inactive)"},
      {"smiles": "CN(C)Cc1ccccc1", "cytotoxicity increase": "-0.114% (inactive)"},
      {"smiles": "O=C(Cl)c1cccc([N+](=O)[O-])c1", "cytotoxicity increase": "-2.83% (inactive)"},
      {"smiles": "Cc1cc(S(=O)(=O)O)c(N)cc1Cl", "cytotoxicity increase": "-0.546% (inactive)"},
      {"smiles": "O=C(O[C@@H](C(=O)O)[C@@H](OC(=O)c1ccccc1)C(=O)O)c1ccccc1", "cytotoxicity increase": "5.27% (inactive)"},
      {"smiles": "CCOC(=O)c1cc(=O)c2c(OCC(COc3cccc4oc(C(=O)OCC)cc(=O)c34)OC(=O)[C@@H](N)CCCCN)cccc2o1", "cytotoxicity increase": "-12.7% [at 35.3 µM] (inactive)"},
      {"smiles": "O=C1CCCc2ccccc21", "cytotoxicity increase": "-3.25% (inactive)"},
      {"smiles": "CN1CCN(C2=Nc3ccccc3Oc3ccc(Cl)cc32)CC1", "Potency": "19 µM (active)"},
      {"smiles": "Cc1c(-c2ccccc2)oc2c(C(=O)OCCN3CCCCC3)cccc2c1=O", "cytotoxicity increase": "9.85% [at 35.3 µM] (inactive)"},
      {"smiles": "C[C@@H](N)C(=O)O", "cytotoxicity increase": "7.75% [at 35.3 µM] (inactive)"},
      {"smiles": "Cc1ccccc1C(=O)Nc1ccc(C(=O)N2CCCC(O)c3cc(Cl)ccc32)c(C)c1", "note": "(stereo not given)", "cytotoxicity increase": "6.56% [at 35.3 µM] (inactive)"},
      {"smiles": "CN1CCN(c2c(F)cc3c(=O)c(C(=O)O)cn4c3c2SCC4)CC1", "cytotoxicity increase": "-3.3% [at 35.3 µM] (inactive)"},
      {"smiles": "CCCNC(C)(C)COC(=O)c1ccccc1", "cytotoxicity increase": "-7.95% [at 35.3 µM] (inactive)"},
      {"smiles": "O=c1[nH]cnc2c1ncn2[C@@H]1O[C@H](CO)[C@@H](O)[C@H]1O", "cytotoxicity increase": "-12.1% [at 35.3 µM] (inactive)"},
      {"smiles": "CN(C)CC[C@@H](c1ccc(Cl)cc1)c1ccccn1", "cytotoxicity increase": "-7.37% [at 35.3 µM] (inactive)"},
      {"smiles": "CCOC(=O)[C@H](CCc1ccccc1)N[C@@H](C)C(=O)N1Cc2cc(OC)c(OC)cc2C[C@H]1C(=O)O", "cytotoxicity increase": "-0.373% [at 35.3 µM] (inactive)"},
      {"smiles": "O=C1CCC(C2CCCCC2)CC1", "Potency": "38.9 µM (active)"},
      {"smiles": "CCN1CC(CCN2CCOCC2)C(c2ccccc2)(c2ccccc2)C1=O", "note": "(stereo not given)", "cytotoxicity increase": "-1.56% [at 35.3 µM] (inactive)"},
      {"smiles": "CCC(=O)O[C@]1(C(=O)SCF)[C@H](C)C[C@H]2[C@@H]3C[C@H](F)C4=CC(=O)C=C[C@]4(C)[C@@]3(F)[C@@H](O)C[C@@]21C", "cytotoxicity increase": "2.25% [at 35.3 µM] (inactive)"},
      {"smiles": "CC1CN(c2ccccc2)NC1=O", "note": "(stereo not given)", "cytotoxicity increase": "-1.74% (inactive)"},
      {"smiles": "Oc1ccccc1F", "cytotoxicity increase": "-2.03% (inactive)"},
      {"smiles": "O=C(O)C(=O)Cc1c[nH]c2ccccc12", "cytotoxicity increase": "15.9% (inactive)"},
      {"smiles": "Cc1ccc(C=O)s1", "Potency": "27.5 µM (active)"},
      {"smiles": "N#CSCC(=O)O", "cytotoxicity increase": "0.27% [at 35.3 µM] (inactive)"},
      {"smiles": "CO[Si](C)(C)OC", "cytotoxicity increase": "-9.58% (inactive)"},
      {"smiles": "CC(C)C[C@H](NC(=O)OCC1c2ccccc2-c2ccccc21)C(=O)O", "cytotoxicity increase": "-5.42% (inactive)"},
      {"smiles": "O=C1CCCCC1C1CCCCC1", "note": "(stereo not given)", "cytotoxicity increase": "-2.51% (inactive)"},
      {"smiles": "CC(C)CCCCCCc1ccc(OCCOCCO)cc1", "cytotoxicity increase": "-6.14% (inactive)"},
      {"smiles": "ICCc1ccccc1", "cytotoxicity increase": "6.79% (inactive)"},
      {"smiles": "FC(F)(F)C(Cl)(Cl)Cl", "cytotoxicity increase": "5.27% (inactive)"},
      {"smiles": "CCOC(=O)NCCC[Si](OCC)(OCC)OCC", "cytotoxicity increase": "3.52% (inactive)"},
      {"smiles": "CCC(=O)Nc1ccc(O)cc1", "cytotoxicity increase": "-8.3% [at 35.3 µM] (inactive)"},
      {"smiles": "OCCN1CCN(CCO)CC1", "cytotoxicity increase": "2.95% (inactive)"},
      {"smiles": "CC(C)=CCCC(C)CCOC=O", "note": "(stereo not given)", "cytotoxicity increase": "-2.68% (inactive)"},
      {"smiles": "O=Cc1ccc(F)c(Br)c1", "cytotoxicity increase": "-5.66% (inactive)"},
      {"smiles": "FC(F)(F)C(F)(F)C(F)(F)C(F)(F)C(F)(F)C(F)(F)C(F)(F)C(F)(F)Br", "cytotoxicity increase": "1.73% [at 35.3 µM] (inactive)"},
      {"smiles": "CCCc1c2oc(C(=O)O)cc(=O)c2cc2c(=O)cc(C(=O)O)n(CC)c12", "cytotoxicity increase": "1.1% [at 35.3 µM] (inactive)"},
      {"smiles": "CC(Oc1c(Cl)cccc1Cl)C1=NCCN1", "note": "(stereo not given)", "cytotoxicity increase": "-3.94% [at 35.3 µM] (inactive)"}
    ]}
  ]
}
